# PubChem BioAssay (NCATS)
# A number with no mark means an inactive call. Inconclusive results are not listed. A call without a number means that no potency is given here. Active and inactive are the calls of the source. Unless noted, calls come from the whole dose curve; as a rule, active = well fitted curve in the direction sought with a large enough effect; inconclusive = small, poorly fitted or top-dose-only effect, or another doubt; inactive = no such curve, though single readings can be large; an effect the other way counts as inactive or inconclusive.
# How the values were obtained:
# [1] = AP1 Signaling Pathway (AID 357; active = well fitted curve in either direction with a large enough effect, not every such curve was filed as active;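 note: ME-180 reporter cells stimulated with EGF at its EC50 level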); settings: ME-180 AP-1-bla reporter, EGF-induced, beta-lactamase ratio, 5 h; at 17.2 µM (top of the series) unless noted
# Summary of the method: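 Modulation of EGF-driven AP-1 transcription was assessed with a beta-lactamase reporter in ME-180 cells. Compound and EC50 EGF were co-incubated 5 hours at 37 °C before 2.5-hour CCF4 loading at room temperature and dual-emission reading.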
# [2] = biological target: Glucocorticoid receptor (Homo sapiens) (UniProt P04150); assay: GR-GFP Redistribution (AID 450;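 active = compounds whose dose series gives a full or clear partial fitted curve of increased nuclear translocation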; note: potency is the fitted concentration of half-maximal effect)
# [3] = qHTS Assay for Identification of Small Molecule Agonists for Hypoxia Response Element Signaling Pathway (AID 914; active = well fitted activation curve with a large enough effect in the signal ratio, with a control signal flat, not every such curve was filed as active; the % refers to the signal ratio; note: potency is the fitted concentration of half-maximal effect); settings: ME-180 HRE-bla reporter, beta-lactamase ratio, CoCl2, 17 h; activation: active compounds read high
# Summary of the method: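 HRE-bla ME-180 cells with beta-lactamase reporter under hypoxia response element, compounds with EC50 CoCl2 for 17 hours at 37 C. CCF4 substrate, 460nm/530nm emission ratio gave %Activity; AC50 from titration series.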
# [4] = biological target: Cytochrome P450 1A2 (Homo sapiens) (UniProt P05177); assay: p450-cyp1a2 (AID 410; calls by dose curve; note: potency is the fitted concentration of half-maximal effect)
# Summary of the method: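 Luminescent demethylation readout: Luciferin-ME (100uM, equal to Km) turned over by 20nM CYP1A2 for 60 min at room temperature after NADPH regeneration addition, following 10 min compound preincubation. Normalization used 57 uM furafylline as full inhibition.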
# [5] = NFAT Signaling Pathway (AID 444; active = well fitted curve in either direction with a large enough effect, not every such curve was filed as active;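 note: carbachol stimulus at about its EC50 of 1 µM final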); settings: Jurkat NFAT-bla M1, carbachol, beta-lactamase ratio, 5 h; at 17.2 µM (top of the series) unless noted
# Summary of the method: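 Jurkat cells with NFAT-driven β-lactamase reporter and co-expressed M1 receptor, stimulated with carbachol (final 1 uM, ~EC50), compound titration, 5 h at 37 °C. CCF4 loaded 1 h at RT; 460/530 nm ratio gave %activity and AC50.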
# [6] = Stat Signaling Pathway (AID 446; active = well fitted curve in either direction with a large enough effect, not every such curve was filed as active;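 note: ME-180 cervical cancer cells given 40 pM IL-6 alongside compound; SIE-controlled beta-lactamase reporter measured as 460/530 nm FRET emission ratio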); settings: ME-180 (cervical carcinoma) SIE beta-lactamase reporter, IL-6 stimulated, 5 h; at 17.2 µM (top of the series) unless noted
# Summary of the method: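 Normalization used AC90 stimulation (300 pM IL-6) and AC90 inhibition (125 nM pan-JAK inhibitor at 40 pM IL-6). The underlying signal is SIE-driven beta-lactamase in ME-180 cells after 5 h IL-6 exposure with compound.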
# [7] = biological target: Glucocorticoid receptor (Homo sapiens) (UniProt P04150); assay: GR-EFC Redistribution (AID 451; calls by dose curve; note: potency is the fitted concentration of half-maximal effect); settings: CHO-K1 GR-EFC translocation, beta-gal luminescence, 2 h
# Summary of the method: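 CHO-K1 cells expressing nuclear EA and GR-ED fragments of b-gal; compounds titrated up to 46 uM final, 2 h at 37 C. GR nuclear translocation read as complemented b-gal luminescence after 1 h RT detection.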
# [8] = biological target: Mitogen-activated protein kinase 10 (Mus musculus) (UniProt Q61831); assay: JNK3 AlphaScreen Assay (AID 530; active = well fitted curve in either direction with a large enough effect, not every such curve was filed as active;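 note: kinase came from lysate of stimulated human HepG2 cells; signal reports phosphorylation of biotinylated GST-cJun 1-79 at Ser73 with 10 µM ATP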)
# Summary of the method: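 Activity was read by AlphaScreen after JNK3-containing HepG2 lysate (cytokine pre-activated) phosphorylated biotinylated GST-cJun with 10 uM ATP at room temperature. Phospho-Ser73 cJun antibody with Protein-A acceptor beads provided detection.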
# [9] = biological target: Guanine nucleotide-binding protein G(i) subunit alpha-1 (Homo sapiens) (UniProt P63096); assay: qHTS Assay for Inhibitors of RGS12 GoLoco Motif Activity (Green Fluorophore) (AID 879);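 note: negative values mean loss of peptide binding seen as reduced polarization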
# Summary of the method: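 A drop in FITC polarization marked displacement of the FITC-tagged RGS12 GoLoco peptide (10 nM) from Gαi1 (50 nM). Compounds were incubated 10 min at room temperature in Tris pH 7.5 buffer containing 150 mM NaCl, 0.1 mM GDP and 0.05% NP40; unlabeled peptide titration served as control.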
# [10] = biological target: Cytochrome P450 2C9 (Homo sapiens) (UniProt P11712); assay: qHTS Assay for Inhibitors and Substrates of Cytochrome P450 2C9 (AID 883); note: nearly all actives have a fitted effect of over 60% in size
# Summary of the method: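 Signal: luciferase luminescence reporting luciferin produced by CYP2C9. Conditions: 10nM enzyme, Luciferin-H 100uM at KM, 25mM KPO4, 37C, 60 min NADPH-driven reaction. Reference: 57uM sulphaphenazole as 100% inhibition.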
# [11] = biological target: Cytochrome P450 3A4 (Homo sapiens) (UniProt P08684); assay: qHTS Assay for Inhibitors and Substrates of Cytochrome P450 3A4 (AID 884); note: nearly all actives have a fitted effect of over 50% in size
# Summary of the method: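 Luminescent readout of luciferin produced by CYP3A4 (20 nM) dealkylation of Luciferin-PPXE, 25 uM (its KM). NADPH-driven reaction ran 60 min at RT after 10 min compound preincubation; data scaled to 57 uM ketoconazole as 100% inhibition.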
# [12] = biological target: Cytochrome P450 2D6 (Homo sapiens) (UniProt P10635); assay: qHTS Assay for Inhibitors and Substrates of Cytochrome P450 2D6 (AID 891);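 note: luciferin methyl ether substrate demethylated by CYP2D6 with NADPH regeneration; nearly all actives have a fitted effect of over 60% in size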
# Summary of the method: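 Luminescent read-out of luciferin formed by 5 nM human CYP2D6 demethylating 30 uM Luciferin-ME EGE (Km level) over 60 min at room temperature after NADPH regeneration addition. Data normalized to full inhibition by 1.43 uM quinidine.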
# [13] = biological target: Cytochrome P450 2C19 (Homo sapiens) (UniProt P33261); assay: qHTS Assay for Inhibitors and Substrates of Cytochrome P450 2C19 (AID 899); note: nearly all actives have a fitted effect of over 60% in size
# Summary of the method: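 Signal comes from luciferase acting on luciferin released by CYP2C19-mediated hydroxylation of Luciferin-H EGE, 10uM (KM). Assay mix: 5nM enzyme, 50mM KPO4; 60 min at 37C with NADPH regeneration. Data normalized against 57uM ketoconazole.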
# [14] = biological target: Muscarinic acetylcholine receptor M1 (Rattus norvegicus) (UniProt P08482); assay: qHTS Assay for Antagonists of Acetylcholine Muscarinic M1 Receptor: Measurement of IP-One Response (AID 944); note: nearly all actives have a fitted effect of over 75% in size
# Summary of the method: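 IP1 accumulation measured via TR-FRET between d2-IP1 and Eu-cryptate anti-IP1 antibody after carbachol (200 nM, EC80) stimulation for 30 min; rat M1-transfected CHO cells received compound 10 min before agonist.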
# [15] = biological target: Pyruvate kinase (Leishmania mexicana) (UniProt Q27686); assay: qHTS Validation Assay for Inhibitors of Leishmania Mexicana Pyruvate Kinase (AID 945)
# Summary of the method: (§1)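 Eight-point qHTS titrations in triplicate, data normalized to DMSO neutral control. Reaction: 0.2 nM LmPYK E451W mutant, 0.5 mM PEP, 0.1 mM ADP, 7 mM MgCl2, pH 7.2, one hour at room temperature; luminescent ATP detection.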
# [16] = biological target: Pyruvate kinase PKM (Homo sapiens) (UniProt P14618); assay: qHTS Assay for Inhibitors of Human Muscle Pyruvate Kinase (AID 958)
# Summary of the method: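 Human PKM2 activity is measured as ATP generation, detected by luciferase-coupled luminescence. The enzyme (0.1 nM) acts on 0.5 mM PEP and 0.1 mM ADP for 1 h at ambient temperature; data are normalized to uninhibited and full-inhibition wells.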
# [17] = biological target: Pyruvate kinase (Leishmania mexicana) (UniProt Q27686); assay: qHTS Validation Assay for Activators of Leishmania Mexicana Pyruvate Kinase (AID 959)
# Summary of the method: as §1
# [18] = biological target: Alpha-galactosidase A (Homo sapiens) (UniProt P06280); assay: Counterscreen for Glucocerebrosidase Inhibitors: qHTS Assay for Human alpha-Galactosidase at pH 4.5 (AID 992)
# Summary of the method: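 Steps: enzyme (2 nM final), then compound across 0.7 nM to 77 uM, then 80 uM fluorogenic galactopyranoside substrate; incubate 20 min at room temperature; quench at pH 10; measure fluorescence at 365/440 nm.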
# [19] = biological target: alpha-glucosidase (Oryza sativa, rice) (UniProt Q653V4); assay: Counterscreen for Glucocerebrosidase Inhibitors: qHTS Assay for Rice alpha-Glucosidase at pH 5.0 (AID 997)
# Summary of the method: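 Endpoint fluorogenic assay at pH 5.0: compounds (0.7 nM to 77 uM) titrated against 4 nM rice enzyme and 400 uM 4-MU-alpha-glucoside for 20 min at room temperature; NaOH/glycine stop, read ex 365/em 440 nm, Hill-fitted AC50.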
# [20] = biological target: 3',5'-cyclic-AMP phosphodiesterase 4B (Homo sapiens) (UniProt Q07343); assay: qHTS Assay for Inhibitors of PDE-IV (AID 607; active = well fitted activation curve with a large enough effect in the main read-out, with a control signal flat, not every such curve was filed as active)
# Summary of the method: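 HEK293 ACTOne cells with CNG channel (1000/well), endogenous PDE4; membrane potential dye, compounds up to 22.9 uM final. Fluorescence Ex 535/Em 590; RO 20-1724 (100 uM final) as reference.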
# [21] = biological target: Cytochrome P450 3A4 (Homo sapiens) (UniProt P08684); assay: qHTS Assay for Activators of Cytochrome P450 3A4 (AID 885); note: potency is the fitted concentration of half-maximal effect; nearly all actives have a fitted effect of over 65% in size
# Summary of the method: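 Human CYP3A4 dealkylates Luciferin-PPXE to luciferin, which luciferase detection converts to light. Substrate was at its KM (25uM), buffer 200mM KPO4, reaction 60 min at RT.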
# [22] = biological target: Pyruvate kinase PKM (Homo sapiens) (UniProt P14618); assay: qHTS Assay for Activators of Human Muscle Pyruvate Kinase (AID 954; active = well fitted curve in the direction sought with a large enough effect, not every such curve was filed as active)
# Summary of the method: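 Compound pinned into substrate mix (0.5 mM PEP, 0.1 mM ADP), then 0.1 nM PKM2 added; 1 h, RT. Stop/detection luciferase reagent added, luminescence read. Normalized to no-inhibition and no-enzyme or reference-inhibitor controls.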
# [23] = qHTS Assay for Identification of Small Molecule Agonists for Thrombopoietin (TPO) Signaling Pathway (AID 917)
# Summary of the method: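 Stimulation at the TPO EC50 (26 pM final) was used to detect activators. Ba/F3 mouse cells bearing human TPO receptor and a luciferase reporter under the Glycoprotein IIb promoter were exposed to compounds for 24 hrs at 37 C.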
# [24] = biological target: Muscarinic acetylcholine receptor M1 (Rattus norvegicus) (UniProt P08482); assay: qHTS Assay for Antagonists of Acetylcholine Muscarinic M1 Receptor: Kinetic Measurement of Intracellular Calcium Response (AID 943); note: potency is the fitted concentration of half-maximal effect; nearly all actives have a fitted effect of over 75% in size
# Summary of the method: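 Antagonism measured as reduction of carbachol-evoked (EC80, 100 nM final) calcium flux in rat M1-CHO cells after 10 min compound exposure. Fluo-4 signal read kinetically; ratio of maximal to basal fluorescence.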
# Chain of Pyruvate kinase (Leishmania mexicana) (Q27686 2-499 E452W): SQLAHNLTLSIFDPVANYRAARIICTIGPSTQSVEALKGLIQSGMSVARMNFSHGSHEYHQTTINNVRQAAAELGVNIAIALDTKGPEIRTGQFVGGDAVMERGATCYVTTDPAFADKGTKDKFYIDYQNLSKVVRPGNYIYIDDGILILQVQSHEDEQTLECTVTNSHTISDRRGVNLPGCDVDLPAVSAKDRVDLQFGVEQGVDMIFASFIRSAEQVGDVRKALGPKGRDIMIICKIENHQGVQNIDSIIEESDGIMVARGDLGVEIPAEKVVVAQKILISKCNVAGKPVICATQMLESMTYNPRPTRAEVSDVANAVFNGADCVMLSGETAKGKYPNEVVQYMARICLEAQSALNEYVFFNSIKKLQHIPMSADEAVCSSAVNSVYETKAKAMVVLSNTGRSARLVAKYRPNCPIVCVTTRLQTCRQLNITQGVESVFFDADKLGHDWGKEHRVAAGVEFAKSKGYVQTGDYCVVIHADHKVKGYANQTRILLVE
# Chain of Alpha-galactosidase A (Homo sapiens) (P06280 whole entry, looked up): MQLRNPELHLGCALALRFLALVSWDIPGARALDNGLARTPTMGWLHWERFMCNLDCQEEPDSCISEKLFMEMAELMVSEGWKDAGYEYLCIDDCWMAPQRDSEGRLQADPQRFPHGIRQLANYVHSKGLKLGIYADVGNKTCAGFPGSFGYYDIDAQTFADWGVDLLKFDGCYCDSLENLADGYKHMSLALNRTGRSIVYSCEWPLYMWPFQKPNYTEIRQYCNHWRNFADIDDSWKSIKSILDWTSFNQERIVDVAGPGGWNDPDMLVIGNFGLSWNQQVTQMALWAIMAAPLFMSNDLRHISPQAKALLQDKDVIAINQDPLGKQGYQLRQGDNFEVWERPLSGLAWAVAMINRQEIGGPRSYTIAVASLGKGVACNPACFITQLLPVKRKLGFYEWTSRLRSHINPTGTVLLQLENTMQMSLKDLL
# Chain of Cytochrome P450 3A4 (Homo sapiens) (P08684 whole entry, looked up): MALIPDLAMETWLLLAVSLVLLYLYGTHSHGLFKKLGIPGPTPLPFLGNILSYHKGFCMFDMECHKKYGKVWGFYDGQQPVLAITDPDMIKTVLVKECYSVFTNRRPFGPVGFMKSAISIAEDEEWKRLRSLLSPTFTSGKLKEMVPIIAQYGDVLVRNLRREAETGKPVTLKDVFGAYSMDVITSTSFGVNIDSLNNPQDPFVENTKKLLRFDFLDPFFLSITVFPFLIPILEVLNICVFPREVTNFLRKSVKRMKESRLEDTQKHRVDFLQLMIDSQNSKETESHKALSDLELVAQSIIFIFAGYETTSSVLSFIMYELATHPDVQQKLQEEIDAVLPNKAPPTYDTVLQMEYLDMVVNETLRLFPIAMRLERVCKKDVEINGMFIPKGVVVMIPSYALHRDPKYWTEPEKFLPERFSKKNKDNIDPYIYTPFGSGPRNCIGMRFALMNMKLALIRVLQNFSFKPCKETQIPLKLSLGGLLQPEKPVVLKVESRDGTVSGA
# Chain of Pyruvate kinase PKM (Homo sapiens) (P14618 whole entry, looked up): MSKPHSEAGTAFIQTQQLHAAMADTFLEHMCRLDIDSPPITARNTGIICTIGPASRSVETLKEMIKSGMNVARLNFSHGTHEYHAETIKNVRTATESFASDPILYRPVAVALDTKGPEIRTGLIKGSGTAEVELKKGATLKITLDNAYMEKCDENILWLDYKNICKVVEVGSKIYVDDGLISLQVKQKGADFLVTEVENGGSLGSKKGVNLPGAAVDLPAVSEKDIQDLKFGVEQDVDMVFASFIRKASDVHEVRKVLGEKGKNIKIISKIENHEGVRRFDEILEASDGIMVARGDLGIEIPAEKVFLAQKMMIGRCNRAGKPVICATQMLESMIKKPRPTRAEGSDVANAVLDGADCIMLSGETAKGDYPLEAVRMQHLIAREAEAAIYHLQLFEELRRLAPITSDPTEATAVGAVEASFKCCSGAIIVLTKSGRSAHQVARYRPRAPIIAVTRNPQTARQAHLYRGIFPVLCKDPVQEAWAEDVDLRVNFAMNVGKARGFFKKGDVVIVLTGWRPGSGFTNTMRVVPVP
# Chain of Guanine nucleotide-binding protein G(i) subunit alpha-1 (Homo sapiens) (P63096 whole entry, looked up): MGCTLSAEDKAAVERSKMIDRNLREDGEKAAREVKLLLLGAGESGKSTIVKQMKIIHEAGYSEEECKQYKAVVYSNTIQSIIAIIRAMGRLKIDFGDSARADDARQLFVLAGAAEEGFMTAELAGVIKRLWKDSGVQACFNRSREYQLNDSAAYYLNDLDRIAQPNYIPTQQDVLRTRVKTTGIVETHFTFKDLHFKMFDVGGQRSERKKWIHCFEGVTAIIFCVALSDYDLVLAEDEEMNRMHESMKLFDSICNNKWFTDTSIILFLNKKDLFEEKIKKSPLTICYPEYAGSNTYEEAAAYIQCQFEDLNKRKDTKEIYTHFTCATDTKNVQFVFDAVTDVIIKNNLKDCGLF
# Chain of Muscarinic acetylcholine receptor M1 (Rattus norvegicus) (P08482 whole entry, looked up): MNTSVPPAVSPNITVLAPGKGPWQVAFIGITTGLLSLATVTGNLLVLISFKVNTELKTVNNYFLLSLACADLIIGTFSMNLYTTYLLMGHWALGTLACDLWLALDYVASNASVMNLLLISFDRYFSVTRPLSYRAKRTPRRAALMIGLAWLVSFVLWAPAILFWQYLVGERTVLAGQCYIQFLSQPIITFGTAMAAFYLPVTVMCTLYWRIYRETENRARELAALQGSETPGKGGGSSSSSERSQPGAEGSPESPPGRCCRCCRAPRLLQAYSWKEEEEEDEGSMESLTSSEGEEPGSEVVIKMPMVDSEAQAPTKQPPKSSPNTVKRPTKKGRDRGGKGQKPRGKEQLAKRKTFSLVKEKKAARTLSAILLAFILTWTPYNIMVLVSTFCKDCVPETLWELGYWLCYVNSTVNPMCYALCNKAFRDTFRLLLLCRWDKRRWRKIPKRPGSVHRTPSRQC
# Chain of Cytochrome P450 1A2 (Homo sapiens) (P05177 whole entry, looked up): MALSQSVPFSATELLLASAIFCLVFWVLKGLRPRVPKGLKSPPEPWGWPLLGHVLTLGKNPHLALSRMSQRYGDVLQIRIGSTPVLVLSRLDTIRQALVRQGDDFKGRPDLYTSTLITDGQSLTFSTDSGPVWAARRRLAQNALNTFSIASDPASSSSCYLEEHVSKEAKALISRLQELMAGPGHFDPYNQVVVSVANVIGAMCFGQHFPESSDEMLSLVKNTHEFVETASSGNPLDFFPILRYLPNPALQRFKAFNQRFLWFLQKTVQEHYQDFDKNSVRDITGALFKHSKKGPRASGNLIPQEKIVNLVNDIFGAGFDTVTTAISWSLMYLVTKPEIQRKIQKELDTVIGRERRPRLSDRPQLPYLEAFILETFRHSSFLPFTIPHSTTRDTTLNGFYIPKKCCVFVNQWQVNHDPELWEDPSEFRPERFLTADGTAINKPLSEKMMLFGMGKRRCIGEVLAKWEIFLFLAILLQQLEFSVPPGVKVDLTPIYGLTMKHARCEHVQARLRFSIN
# Chain of Glucocorticoid receptor (Homo sapiens) (P04150 whole entry, looked up, the tested form may be a part): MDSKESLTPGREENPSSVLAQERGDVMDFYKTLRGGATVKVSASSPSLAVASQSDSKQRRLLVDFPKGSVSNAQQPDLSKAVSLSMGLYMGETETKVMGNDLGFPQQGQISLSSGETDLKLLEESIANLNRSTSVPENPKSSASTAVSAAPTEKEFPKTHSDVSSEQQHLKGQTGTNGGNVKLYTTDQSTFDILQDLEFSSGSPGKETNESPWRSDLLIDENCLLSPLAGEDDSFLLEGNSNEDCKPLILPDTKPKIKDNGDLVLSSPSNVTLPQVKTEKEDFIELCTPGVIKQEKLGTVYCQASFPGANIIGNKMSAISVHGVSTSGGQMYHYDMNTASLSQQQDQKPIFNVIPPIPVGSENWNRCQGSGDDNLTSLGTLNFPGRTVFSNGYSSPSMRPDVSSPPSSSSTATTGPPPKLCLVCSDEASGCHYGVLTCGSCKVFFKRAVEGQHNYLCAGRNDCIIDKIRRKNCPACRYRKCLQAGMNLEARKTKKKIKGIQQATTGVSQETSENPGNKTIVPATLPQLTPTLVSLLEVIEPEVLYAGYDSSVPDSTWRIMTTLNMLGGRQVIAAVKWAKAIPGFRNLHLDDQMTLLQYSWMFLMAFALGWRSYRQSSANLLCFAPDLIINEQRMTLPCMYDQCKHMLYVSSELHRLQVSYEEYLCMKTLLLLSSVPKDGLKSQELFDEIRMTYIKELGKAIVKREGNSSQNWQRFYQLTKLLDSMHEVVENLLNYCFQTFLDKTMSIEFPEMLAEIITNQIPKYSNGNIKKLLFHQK
# Chain of 3',5'-cyclic-AMP phosphodiesterase 4B (Homo sapiens) (Q07343 whole entry, looked up): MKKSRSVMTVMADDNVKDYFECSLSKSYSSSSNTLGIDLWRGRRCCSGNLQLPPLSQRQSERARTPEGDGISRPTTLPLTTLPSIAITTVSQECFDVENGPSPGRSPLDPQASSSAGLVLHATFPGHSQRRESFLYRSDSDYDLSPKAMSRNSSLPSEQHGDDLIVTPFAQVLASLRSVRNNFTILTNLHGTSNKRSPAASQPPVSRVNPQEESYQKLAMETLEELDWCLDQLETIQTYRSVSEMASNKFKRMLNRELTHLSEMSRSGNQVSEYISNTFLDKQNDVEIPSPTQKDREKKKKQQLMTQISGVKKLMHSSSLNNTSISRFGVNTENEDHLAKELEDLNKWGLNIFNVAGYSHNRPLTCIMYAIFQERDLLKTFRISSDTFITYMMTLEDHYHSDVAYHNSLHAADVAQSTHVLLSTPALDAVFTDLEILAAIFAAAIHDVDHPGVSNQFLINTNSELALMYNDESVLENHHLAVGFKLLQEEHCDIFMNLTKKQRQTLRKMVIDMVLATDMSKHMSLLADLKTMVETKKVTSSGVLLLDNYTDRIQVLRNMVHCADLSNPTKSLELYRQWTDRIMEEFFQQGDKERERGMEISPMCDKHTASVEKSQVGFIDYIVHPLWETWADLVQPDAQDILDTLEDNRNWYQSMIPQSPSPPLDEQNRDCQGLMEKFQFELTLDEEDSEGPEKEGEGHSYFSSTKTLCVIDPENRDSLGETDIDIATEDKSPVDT
structure (smiles),measurement,setting,value
Cc1cc(C)c(C#N)c(SCc2[nH]nc3c2C(c2ccccc2)C(C#N)=C(N)O3)n1 (stereo not given),"activity change, negative = inhibition",[1],-21.7%
same,Potency,[2],> 20.6 µM
same,activation,[3],-8.62%
Nc1ncnc2c1ncn2[C@@H]1O[C@@H](COP(=O)(O)OP(=O)(O)OP(=O)(O)OP(=O)(O)OC[C@@H]2O[C@@H](n3cnc4c(N)ncnc43)[C@@H](O)[C@H]2O)[C@H](O)[C@@H]1O,Potency,[4],inactive
same,"activity change, negative = inhibition",[5],-0.343% [at 38 µM]
same,"activity, negative = inhibition",[6],32% [at 38 µM]
same,Potency,[2],> 46 µM
same,Potency,[7],> 46 µM
same,Potency,[8],inactive
same,outcome,[9],inactive
same,Potency,[10],inactive
same,Potency,[11],inactive
same,Potency,[12],inactive
same,Potency,[13],inactive
same,Potency,[14],inactive
same,Potency,[15],inactive
same,Potency,[16],inactive
same,Potency,[17],12.6 µM (active)
same,outcome,[18],inactive
same,outcome,[19],inactive
CCSc1nnc(NC(=O)C(CC)(C(F)(F)F)C(F)(F)F)s1,"activity change, negative = inhibition",[1],-19%
same,Potency,[2],> 20.6 µM
C=CCNC(=O)C(C#N)c1nc2ccccc2nc1N1CCCCCC1 (stereo not given),"activity change, negative = inhibition",[1],-18.4%
same,Potency,[2],> 20.6 µM
COc1cccc2c1C(=O)c1c(O)c3c(c(O)c1C2=O)C[C@](O)(C(=O)CO)C[C@H]3O[C@@H]1C[C@H](N)[C@H](O)[C@H](C)O1,Potency,[4],inactive
same,"activity, negative = inhibition",[6],92.4% [activator] (active)
same,Potency,[2],> 20.6 µM
same,Potency,[7],> 20.6 µM
same,Potency,[20],inactive
C=CCN1CCc2c(cc(O)c(O)c2Br)[C@H](c2ccccc2)C1,Potency,[4],12.6 µM (active)
same,"activity, negative = inhibition",[6],7.2% [at 38 µM]
same,Potency,[2],> 46 µM
same,Potency,[7],> 46 µM
same,outcome,[9],inactive
same,Potency,[11],inactive
same,Potency,[21],20 µM (active)
same,Potency,[15],inactive
same,outcome,[22],inactive
same,outcome,[18],inactive
same,outcome,[19],inactive
CCCCCCCCCCCCCCCCCC(=O)O[C@H](CC(=O)O)C[N+](C)(C)C,Potency,[4],inactive
same,"activity, negative = inhibition",[6],-28.3% [at 38 µM]
same,Potency,[2],> 46 µM
same,Potency,[7],> 46 µM
same,Potency,[8],inactive
same,Potency,[20],inactive
same,outcome,[9],inactive
same,Potency,[10],inactive
same,Potency,[23],inactive
same,Potency,[24],1 µM (active)
same,Potency,[15],inactive
same,outcome,[22],inactive
same,outcome,[18],inactive
same,outcome,[19],inactive
CN(C)c1ccc(-c2nn3c(-c4ccc(Cl)cc4)nnc3s2)cc1,"activity change, negative = inhibition",[1],21.4%
same,Potency,[2],> 20.6 µM
same,Potency,[3],10 µM (active)
N#CC1=C(SCC(=O)c2ccc(Br)cc2)NC2=C(C(=O)CCC2)C1c1ccco1 (stereo not given),"activity change, negative = inhibition",[1],-81.5% (active)
same,Potency,[2],> 20.6 µM
CNCC[C@H](Oc1ccccc1C)c1ccccc1,Potency,[4],15.8 µM (active)
same,"activity, negative = inhibition",[6],-13.9% [at 38 µM]
same,Potency,[2],> 46 µM
same,Potency,[7],> 46 µM
same,Potency,[8],inactive
same,outcome,[9],inactive
same,Potency,[24],11.2 µM (active)
same,Potency,[15],inactive
same,outcome,[22],inactive
same,outcome,[18],inactive
same,outcome,[19],inactive
